Pyk2 oligo antag: antagonists of Pyk2 self-association, primary screen, Q293 cells, FERM NanoBiT luminescence, HTS | Protein-tyrosine kinase 2-beta (Homo sapiens), Q14289 | active compounds read low | z-score (the deposit names both 25 µM and 10 µM) | hit rate 0.83% among 99,000;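 active = Z-score of -3 or lower, scaled per plate to the spread of control and sample wells; inactive = z-score above -3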;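 also: negative z-score means lost luminescence so less FERM oligomerization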
Cav32 inh: Cav3.2 calcium influx blockers – cell-based, Fluo-4 calcium fluorescence, FDSS, MLSMR library, primary screen | Cav3.2-expressing cells; active compounds read low | B-score at 10 µM | hit rate 4% among 100,000;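 active = single-dose well whose peak fluorescence ratio is a statistical outlier from its plate by either plate-standardised score or position-corrected B-score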
M1 agonist: M1 muscarinic receptor agonists, primary screen, CHO-M1 cells, Fluo-4 calcium, agonist mode | B-score at 10 µM | Fluo-4 calcium fluorescence; active compounds read high | hit rate 3% among 64,000;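 active = fluorescence rise, raw or as B-score row- and column-corrected plate score, outside the 99.7% band of its plate's samples, either direction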
M1 antag: antagonists of rat M1 muscarinic receptor | Muscarinic acetylcholine receptor M1 (Rattus norvegicus), P08482 | CHO-M1 cells, Fluo-4 calcium, ACh EC80 antagonist mode; active compounds read low | B-score at 10 µM | hit rate 3.4% among 64,000 | AID 628, 2007;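 active = calcium fluorescence response, raw or row-and-column corrected B-score, differing from the plate sample mean either way at a set confidence level, mostly lower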
Target sequence (P08482 whole entry, looked up): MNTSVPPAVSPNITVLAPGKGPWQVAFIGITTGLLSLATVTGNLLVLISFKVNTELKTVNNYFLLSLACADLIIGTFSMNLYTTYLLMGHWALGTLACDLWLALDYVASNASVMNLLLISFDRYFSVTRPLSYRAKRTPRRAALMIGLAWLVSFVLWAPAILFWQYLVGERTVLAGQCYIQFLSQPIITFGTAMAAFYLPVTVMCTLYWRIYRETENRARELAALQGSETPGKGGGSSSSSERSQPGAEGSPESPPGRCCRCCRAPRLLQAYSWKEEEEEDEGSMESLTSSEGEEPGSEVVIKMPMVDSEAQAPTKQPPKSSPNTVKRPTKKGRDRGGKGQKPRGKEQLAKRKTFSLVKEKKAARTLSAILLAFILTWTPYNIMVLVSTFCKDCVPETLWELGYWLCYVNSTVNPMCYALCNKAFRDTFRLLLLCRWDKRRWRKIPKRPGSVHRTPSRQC
Numbers without * were called inactive. In the library only some 7.1% were active in any assay of this set; here they are far more common.

`CS(=O)(=O)N(CC(=O)NCCSCc1c(F)cccc1Cl)c1ccc2c(c1)OCO2` gave Pyk2 oligo antag 0.95, Cav32 inh -6.5*, M1 agonist 0.17 and M1 antag -0.35.
For CCN1C(=O)c2cccc3c(S(=O)(=O)Nc4ncccc4C)ccc1c23 the results were Pyk2 oligo antag -0.34, Cav32 inh 1.3, M1 agonist -0.027 and M1 antag 0.2.
For CCN1CCN(C(c2ccccc2)c2nnnn2CCc2ccc(OC)c(OC)c2)CC1 (centres undefined) the results were Pyk2 oligo antag 0.38, Cav32 inh 0.96, M1 agonist -0.49 and M1 antag 0.013.
COC(=O)C1=C(N)Oc2cc(C)n(Cc3ccccc3)c(=O)c2C1c1ccccc1 (centres undefined) was read as Pyk2 oligo antag -3* and Cav32 inh -2.6.
CCC(c1nnnn1Cc1ccco1)N1CCN(C(=O)c2ccco2)CC1 (centres undefined) was read as Pyk2 oligo antag 0.4, Cav32 inh 0.81, M1 agonist -0.26 and M1 antag 0.055.
Screening COc1ccc(S(=O)(=O)Nc2cccc(SC)c2)cc1OC returned Pyk2 oligo antag -0.85, Cav32 inh -0.17, M1 agonist -1.9 and M1 antag -0.2.
For CCCCCCNS(=O)(=O)c1ccc(Cl)s1 the results were Pyk2 oligo antag -1.6, Cav32 inh -6.4*, M1 agonist 1 and M1 antag -1.3.
`Cc1cc2c(ncn2Cc2ccccc2)c([N+](=O)[O-])c1C` gave Pyk2 oligo antag 0.06 and Cav32 inh -1.2.
`Cc1nc2cc(N3CCCCC3)c(NC(=O)c3cccnc3)cc2c(=O)n1Cc1ccccc1` gave Pyk2 oligo antag -2.5, Cav32 inh 0.84, M1 agonist -0.13 and M1 antag 2.8*.
For CCC(NC(=O)c1cccc(Cn2cc([N+](=O)[O-])cn2)c1)c1ccc(C(C)C)cc1 (centres undefined) the results were Pyk2 oligo antag -0.91 and Cav32 inh -4.3*.
CC1=C([N+](=O)[O-])C(c2ccccc2)C2=C(N1)c1ccccc1C2=O (centres undefined) was read as Pyk2 oligo antag -1.4 and Cav32 inh -3.8*.
`Cc1cccc(NS(=O)(=O)c2ccc(C)c(C(=O)OCC(=O)Nc3cc(C)on3)c2)c1` gave Pyk2 oligo antag -3.8*, Cav32 inh -4.1, M1 agonist -0.67 and M1 antag 0.31.
Screening COc1ccc(C2SCCN2S(=O)(=O)c2ccc(NC(C)=O)cc2)cc1 (centres undefined) returned Pyk2 oligo antag -0.75 and Cav32 inh -0.39.
Screening CCn1c(=O)cc(OCC(=O)N2CCc3ccccc32)c2ccccc21 returned Cav32 inh -0.056, M1 agonist -0.049 and M1 antag 0.84.
For CCOc1ccc2nc(N3CCC(C(=O)N4CCN(c5ncccn5)CC4)CC3)sc2c1 the results were Cav32 inh 1.2, M1 agonist -0.52 and M1 antag 0.31.
Screening COc1ccc(NC(=O)C23CC4CC(C2)CC(n2cnc(Br)n2)(C4)C3)c(OC)c1 returned Pyk2 oligo antag -0.48 and Cav32 inh 3.4*.
For Cc1ccnn1CC(=O)N/N=C/c1ccc2c(c1)OCO2 the results were Pyk2 oligo antag 0.78.
`CCCOC(=O)C1C2C=CC(C3CC23)C1C(=O)OCC(=O)c1ccccc1` (centres undefined) gave Pyk2 oligo antag -0.65 and Cav32 inh -5.5*.
Screening COC(=O)C1=C(C)N=C2SC(C)C(=O)N2C1c1cccc(F)c1 (centres undefined) returned Pyk2 oligo antag -3.6*, Cav32 inh -4.6*, M1 agonist -0.013 and M1 antag -0.056.
O=c1c2sc3nc(N4CCOCC4)c4c(c3c2ncn1Cc1ccco1)CCCC4 was read as M1 agonist 0.94 and M1 antag 1.
For O=C(Nc1ccccc1-c1ccccc1)c1ccc(Br)o1 the results were Pyk2 oligo antag -0.91 and Cav32 inh -3.9*.
For O=C(Cc1ccccc1)N/N=C/c1ccccc1OCc1ccc(Cl)cc1 the results were Pyk2 oligo antag -0.96 and Cav32 inh -0.75.
For C=CCn1c(SCC(=O)N2CC(=O)Nc3ccccc32)nc2scc(-c3ccccc3)c2c1=O the results were Pyk2 oligo antag -2.4 and Cav32 inh -7.2*.
For CC(=N\Nc1ccc(Cl)cc1)/C(=N/O)C(=O)Nc1ccccc1 the results were Pyk2 oligo antag -0.19 and Cav32 inh -0.028.
Screening CCCCOc1ccc(OCCNS(=O)(=O)N(C)C)cc1 returned Pyk2 oligo antag -0.85, Cav32 inh -1.9, M1 agonist -1.4 and M1 antag -0.53.
Screening Cc1noc(C)c1CSc1cc(C)c2ccccc2n1 returned Pyk2 oligo antag -1.2, Cav32 inh -0.76, M1 agonist -0.5 and M1 antag 0.031.
Screening COCCCn1c(C2CCCCC2)nc2oc3cc(OC)ccc3c(=O)c2c1=O returned Pyk2 oligo antag -0.1, Cav32 inh 2.3, M1 agonist -1.6 and M1 antag 0.35.
For Fc1cccc2sc(Nc3nnc(-c4ccccc4)o3)nc12 the results were Pyk2 oligo antag -1.3, Cav32 inh -5*, M1 agonist -1.5 and M1 antag -0.73.
For CCOc1ccccc1N1C(=O)c2ccc(C(=O)Nc3cccnc3)cc2C1=O the results were Cav32 inh -2.9*, M1 agonist -1.6 and M1 antag -0.7.
